Molecules are shown by their SMILES. Results filed as inconclusive are left out. Values without a mark were called inactive. The source made the active and inactive calls. Calls follow the shape of the dose curve; as a rule, active = well fitted cell-killing curve with a large enough effect; inconclusive = small, poorly fitted or top-dose-only effect, or effect the other way; inactive = flat fitted curve, though single readings scatter. Where a SMILES comes first, the peptide text is derived from it. The star is where a group is joined. Cbz = O=C(OCc1ccccc1)*; CH2Cl = ClC*
% is scaled to controls: 0 for no effect and ±100 for the full control effect; potency is read from the fitted curve at half-maximal effect.

The first test relates to CAOV3. Nature of the test: Primary qHTS to identify gynecologic anti-cancer compounds using libraries of approved drugs and bioactive compounds (AID 1345084). Also: nearly all actives have a fitted effect of over 55% in size. The note with it: Gynecologic cancer cell panel viability, ATPlite luminescence, 48 h; series mostly up to 57.5 µM; activity change, negative = cytotoxicity: at the top concentration. Put shortly: (§1)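 Five-point cytotoxicity, 48 h drug exposure at 37 C, 5% CO2, on cells seeded 16 h beforehand. ATP content read by ATPlite luminescence.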
(Quantitative high-throughput screening tests each substance at several concentrations.)
For `C[C@H]1[C@H](/C=C/c2ccc(-c3ccccc3C#N)cn2)[C@@H]2[C@@H](C)OC(=O)[C@@H]2C[C@@H]1C`, the “activity change, negative = cytotoxicity” value is -18.9%. Still for that read-out and setting: the same measure for `Cc1c[nH]c2ncnc(N3CCC(CN)(C(=O)Nc4cccc(OC(=O)N(C)C)c4)CC3)c12`: -29.7%. The same measure, in the same setting: the same measure for `O=C(Nc1ncc([N+](=O)[O-])s1)c1ccccc1O`: 0.819%. Regarding `Nc1nc(Nc2ccc3c(c2)CCC(N2CCCC2)CC3)nn1-c1cc2c(nn1)-c1ccccc1CCC2` (stereo not drawn), the Potency is 7.94 µM (active). For `CNc1ccc([N+](=O)[O-])c(Nc2ccc3[nH]ncc3c2)n1`, the “activity change, negative = cytotoxicity” value was -13.8%. On the same count and under the same terms, the value for `Cc1ccc(N2CCN(S(=O)(=O)N3CCCCC3)CC2)c(C)c1` was -4.74%; that for `Cc1cc(F)c(C(=O)Nc2cccc(-c3nncn3C(C)C)n2)cc1-n1cnc(C2CC2)c1` was -21.3% [at 25.3 µM]. Still for that read-out and setting: the same measure for `C=C1C(=O)OC2C1CCC1(C)C(O)CC=C(C)C21` (stereo not drawn): 22.4%. The same measure, in the same setting: the same measure for `Cc1cc(N2CCN(C(=O)Oc3ccc(-c4ccccc4)cn3)CC2)c2ccccc2n1`: -2.82%.

As for `CC1CCCC(O)CC(=O)c2c(O)cc(O)cc2CC(=O)O1` (stereo not drawn), the “activity change, negative = cytotoxicity” value is -21.8% [at 38.5 µM].

On to `C=C1C(=O)OC2C(OC(=O)C=C(C)C)C(C)=C3C(=O)C=C(C)C3C(O)C12` (stereo not drawn), for which the Potency was 11.2 µM (active). As to `C=CCc1ccc(OC(C)Cc2ccc(OC)c(OC)c2)c(OC)c1` (stereo not drawn), the “activity change, negative = cytotoxicity” value was 26.8% [at 38.5 µM]. Still for that read-out and setting: the value for `COc1ccc(CNc2nc(N(CCO)CCO)nc3c2ncn3C(C)C)cc1` was -19.6%. Consider `COc1cc2c(NC3CCN(C(C)C)CC3)nc(N3CCC(F)(F)CC3)nc2cc1OCCCN1CCCC1`, for which the Potency is 8.91 µM (active). For `CCOc1ccc(S(=O)(=O)N2CCCCCC2)c2ccccc12`, the “activity change, negative = cytotoxicity” value was 18.5%. Same read-out and setting: the same measure for `CCN1CCN(Cc2ccc(NC(=O)c3ccc(C)c(Oc4ccnc5[nH]ccc45)c3)cc2C(F)(F)F)CC1`: -23.4% [at 38.5 µM].

`CC1(C)CC[C@]2(C(=O)O[C@@H]3O[C@H](CO)[C@@H](O)[C@H](O)[C@H]3O)CC[C@]3(C)C(=CCC4[C@@]5(C)CC[C@H](O[C@@H]6O[C@H](C(=O)O)[C@H](O)[C@H](O)[C@H]6O)C(C)(C)C5CC[C@]43C)[C@@H]2C1` (stereo partly drawn): the “activity change, negative = cytotoxicity” value was 2.7% [at 25.3 µM]. Same read-out and setting: the same measure for `O=C(NCc1cccs1)c1cc2nc(-c3ccco3)cc(C(F)(F)Cl)n2n1`: 25.4%.

The test system of a further test is CASKI. The test is described as above. The note with it: Gynecologic cancer cell panel viability, ATPlite luminescence, 48 h; series mostly up to 57.5 µM; activity change, negative = cytotoxicity: at the top concentration. The procedure, abridged: as §1
In general terms: ATP-based viability assays read luminescence as a measure of living cells.
Turning to `Cc1c[nH]c2ncnc(N3CCC(CN)(C(=O)Nc4cccc(OC(=O)N(C)C)c4)CC3)c12`, the “activity change, negative = cytotoxicity” value is -15%. For the molecule `O=C(Nc1ncc([N+](=O)[O-])s1)c1ccccc1O`, the “activity change, negative = cytotoxicity” value was 5.16%.

For `Cc1ccc(NC(=O)C(C)C)cc1C1CCN(Cc2ccc(Oc3ccc(F)c(F)c3)cc2)CC1`, the “activity change, negative = cytotoxicity” value was -35.7%. On the same count and under the same terms, the value for `C=C(C=O)[C@]1(O)C[C@@]2(C)C(=CC1=O)C=C[C@H](OC(=O)/C=C/C=C/[C@H](C)CC)[C@@H]2C` was -9.12% [at 25.3 µM]; that for `CNc1ccc([N+](=O)[O-])c(Nc2ccc3[nH]ncc3c2)n1` was -7.49%; that for `Cc1ccc(N2CCN(S(=O)(=O)N3CCCCC3)CC2)c(C)c1` was -0.594%.

On to `C=C1C(=O)O[C@@H]2[C@H]1CC[C@H](C)C(CCC(=O)O)C2(C)O` (stereo partly drawn), for which the “activity change, negative = cytotoxicity” value was -12.7%. Same read-out and setting: the same measure for `Cc1cc(F)c(C(=O)Nc2cccc(-c3nncn3C(C)C)n2)cc1-n1cnc(C2CC2)c1`: -2.87% [at 25.3 µM].

For the molecule `CCCCCCCCn1cc(CN(CC)CC)c2cc(-c3cnc(N)nc3)ccc21`, the “activity change, negative = cytotoxicity” value was -3.26%. Same read-out and setting: the same measure for `C=C1C(=O)OC2C1CCC1(C)C(O)CC=C(C)C21` (stereo not drawn): -1.16%; for `CC(C)C[C@H](NC(=O)CNC(=O)OCc1ccccc1)C(=O)N[C@@H](Cc1ccccc1)C(=O)CCl` (Cbz-Gly-Leu-Phe-CH2Cl): 0.0836%; for `C=C1C(=O)OC2/C=C(\COC(C)=O)CC/C=C(\C=O)CC(OC(=O)C(C)CC)C12` (stereo not drawn): -26.2% [at 25.3 µM]. Same read-out and setting: the value for `C=C1C(=O)OC2C(OC(=O)C=C(C)C)C(C)=C3C(=O)C=C(C)C3C(O)C12` (stereo not drawn) was -24.5% [at 38.5 µM]. Same read-out and setting: the value for `C=CCc1ccc(OC(C)Cc2ccc(OC)c(OC)c2)c(OC)c1` (stereo not drawn) was 7.41% [at 38.5 µM]; that for `Cc1nc(Nc2cnn(C3CCNCC3)c2)nc2c1N(C)C(=O)c1cc3ccccc3cc1N2C` was -28.6%. In the case of `COc1cc2c(NC3CCN(C(C)C)CC3)nc(N3CCC(F)(F)CC3)nc2cc1OCCCN1CCCC1`, the Potency is 31.6 µM (active). The same measure, in the same setting: the value for `C=C1C(=O)O[C@H]2C[C@@H](C)[C@@H]3CCC(=O)[C@@]3(C)C[C@H]12` was 7.94 µM (active).

Take `CCOc1ccc(S(=O)(=O)N2CCCCCC2)c2ccccc12`: the “activity change, negative = cytotoxicity” value is -2.63%. Same read-out and setting: the value for `CC1(C)CC[C@]2(C(=O)O[C@@H]3O[C@H](CO)[C@@H](O)[C@H](O)[C@H]3O)CC[C@]3(C)C(=CCC4[C@@]5(C)CC[C@H](O[C@@H]6O[C@H](C(=O)O)[C@H](O)[C@H](O)[C@H]6O)C(C)(C)C5CC[C@]43C)[C@@H]2C1` (stereo partly drawn) was 4.95% [at 25.3 µM].

As to `O=C(NCc1cccs1)c1cc2nc(-c3ccco3)cc(C(F)(F)Cl)n2n1`, the “activity change, negative = cytotoxicity” value is 12.4%.

These data come from PubChem BioAssay (NCATS).
